Assay outcomes (PubChem)
Rows were chosen to be rich in hits. Some 7.5% of all compounds tested hit in one or more screens of this group.
Luc counter: counter-screen: inhibitors of Kinase-Glo firefly luciferase. Q27757. Kinase-Glo luciferase, ATP luminescence, 8 min. Potency, µM (titrated, usually from 38.3 µM), for the others: at the top dose activity change, negative = inhibition, usual class: inhibitors. actives 0.28% (n = 200,000); also: % is scaled to controls: 0 for no effect and ±100 for the full control effect; nearly all actives have a fitted effect of over 60% in size
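Kinase-Glo luciferase light output from ATP and luciferin was measured with 10 uM ATP, within the enzyme's linear range. Buffer: 50 mM imidazole pH 7.2, 50 mM KCl, 7 mM MgCl2, 0.01% Tween 20, 0.05% BSA; luminescence read after 8 min at ambient temperature.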
SMN2 splice up: enhancers of SMN2 splice variant expression; HEK293 SMN2-luciferase splicing reporter, luminescence, 30-36 h; Potency, µM (highest dose often 46.1 µM), without a hit: at the highest dose activity change, positive = activation, most hits filed as activators; actives 2.8% (n = 210,000); AID 1458; also: % of control where 0% means no effect; nearly all actives have a fitted effect of over 55% in size
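HEK293 cells carry an SMN2 minigene-luciferase reporter in which exon 7 inclusion puts luciferase in frame. Cells were seeded at 2000 cells/well, attached for 10-12 hours, then exposed to compounds for 30-36 hours at 37C before ONE-Glo luminescence.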
FLuc modulator: counter-screen for miR-21 project: firefly luciferase inhibitors or activators | Potency, µM (highest dose often 57.5 µM), for inactives: at the top dose activity change, negative = inhibition, hits mostly inhibitors | P08659 | purified FLuc, Km substrates, luminescence inhibition | actives 6.9% (n = 360,000);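 also: plate controls were vehicle for no effect and reference inhibitor for full effect; nearly all actives have a fitted effect of over 55% in size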
Target sequence (P08659 whole entry, looked up): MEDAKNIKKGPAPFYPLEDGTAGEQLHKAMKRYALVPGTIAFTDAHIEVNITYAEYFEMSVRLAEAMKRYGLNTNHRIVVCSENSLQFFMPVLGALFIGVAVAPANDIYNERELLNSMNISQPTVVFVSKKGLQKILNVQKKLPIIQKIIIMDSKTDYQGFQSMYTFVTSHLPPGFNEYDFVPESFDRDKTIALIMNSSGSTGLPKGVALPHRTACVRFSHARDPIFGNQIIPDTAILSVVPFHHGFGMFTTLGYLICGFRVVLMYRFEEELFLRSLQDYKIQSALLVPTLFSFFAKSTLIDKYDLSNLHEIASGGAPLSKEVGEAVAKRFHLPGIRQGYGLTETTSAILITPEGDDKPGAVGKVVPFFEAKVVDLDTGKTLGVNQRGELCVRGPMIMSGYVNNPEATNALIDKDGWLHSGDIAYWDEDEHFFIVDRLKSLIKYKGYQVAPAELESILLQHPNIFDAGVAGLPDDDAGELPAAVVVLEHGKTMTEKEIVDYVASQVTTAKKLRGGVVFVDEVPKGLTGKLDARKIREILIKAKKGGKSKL
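Purified P. pyralis luciferase (10nM final) with 10uM D-luciferin and 10uM ATP (Km levels) in 50mM Tris acetate pH 7.5, 10mM Mg acetate, 0.01% Tween-20, 0.05% BSA; qHTS 6-point titration, ~60 µM downward; luminescence read.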
NPC1 promoter act: activators of NPC1 promoter; Huh7 NPC1 promoter luciferase reporter, 24 h; Potency, µM (highest dose often 9.22 µM), inactives show at the top dose activation, hits mostly activators; actives 2.4% (n = 320,000); AID 485313; also: % of control where 0% means no effect; nearly all actives have a fitted effect of over 60% in size
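Luminescence read-out of NPC1 promoter-driven luciferase in stably transfected Huh7 cells; compounds delivered in DMSO and left 24 h at 37C, 5% CO2, qHTS titration format.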
ELG1 genotox: genotoxicity induction in ELG1-luciferase HEK293T cells; actives 1.3% (n = 330,000); HEK293T ELG1-luciferase reporter, luminescence, 16 h; Potency, µM (top dose mostly 46 µM), without a hit: top-dose activity change, positive = activation, usual class: activators; also: % of control where 0% means no effect; nearly all actives have a fitted effect of over 60% in size
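HEK293T cells expressing luciferase-tagged ELG1 were treated with compound or DMSO for 16 hr at 37°C. Luciferase activity was then read after 30 min with ONE-Glo at room temperature; rising signal flags genetic stress.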
Rab9 promoter act: Rab9 promoter activation; AID 485297; actives 2.8% (n = 320,000); Huh7 Rab9 promoter-luciferase reporter, luminescence, 24 h; Potency, µM (highest dose often 9.22 µM), for the others: top-dose activation, negative = inhibition, usual class: activators; also: % of control where 0% means no effect; nearly all actives have a fitted effect of over 60% in size
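Rab9 promoter-driven luciferase in stably transfected Huh7 cells; 1500 cells/well rested 2 h, exposed to compound in DMSO for 24 h at 37 °C, 5% CO2. Luminescence read 10 min after adding luciferase reagent at ambient temperature.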
* marks the source's active call; other numbers are inactive results; ? = inconclusive; / = not tested or not shown; [ ] = dose if it differs, or a comment. Calls follow the shape of the dose curve; as a rule, active = well fitted curve in the direction sought with a large enough effect; inconclusive = small, poorly fitted or top-dose-only effect, or another doubt; inactive = no such curve, though single readings can be large; an effect the other way counts as inactive or inconclusive. Potency is read from the fitted curve at half-maximal effect.

SMILES	Luc counter	SMN2 splice up	FLuc modulator	NPC1 promoter act	ELG1 genotox	Rab9 promoter act
CCCSc1ccc([C@@H]2[C@@H]3C(=O)N(C)C(=O)[C@@H]3[C@]3(C(=O)OC)CCCN23)cc1OC	/	/	-6%	1%	1%	8%
O=C(O)C(=O)Nc1nc(-c2ccc3c(c2)OCCO3)cs1	/	/	9.5µM*	-2%	16%	2%
Cc1cc(C(=O)Nc2cccc(O)c2)c(C)o1	-5%	23%	?	7%	?	-3%
COc1ccccc1CNC(=O)CCc1c(C)nc2cc(-c3ccc(Cl)cc3)nn2c1C	/	16%	6%	/	/	/
Cc1ccc(C(=O)NNC(=O)c2nn(-c3ccc(F)cc3)ccc2=O)cc1	/	/	15µM*	-1%	1%	-6%
Cc1cc(C)c2c(N)c(C(=O)NCC3CCCCC3)sc2n1	-6%	11µM*	24µM*	?	11µM*	?
COc1cc(OC)c(C(=O)Nc2cccc3ccccc23)cc1OC	/	/	19µM*	10%	0%	1%
O=C(Nc1ccccc1Cl)c1ccc2c(=O)n3c(nc2c1)CCC3	/	/	11µM*	3.5µM*	?	1.1µM*
O=C(/C=C/c1ccccc1)c1ccc2c(c1)OCO2	/	/	2.1µM*	?	?	?
CCOC(=O)N/N=C\c1ccc(OC(=O)c2ccc3c(c2)OCO3)cc1	-9%	-4%	15µM*	12%	10%	21%
Cc1c(CCC(=O)O)c(=O)oc2cc(OCc3ccccc3Br)ccc12	/	/	?	-4%	-3%	-3%
COc1ccc(N=Cc2oc3ccc4ccccc4c3c2O)cc1	-6%	13µM*	?	?	22%	3.2µM*
Nc1c2c(nc3sc4c(c13)CCCCC4)CCCCC2	-3%	?	1.7µM*	1.4µM*	?	1.6µM*
O=C(NNC(=O)c1ccccc1O)c1ccc(Br)cc1	/	/	12µM*	?	26%	?
CC(=O)Nc1nnc(-c2ccc3c(c2)CCCC3)o1	11%	?	12µM*	?	?	4µM*
Clc1ccc(OCCCN2CCCCC2)c(Br)c1	-1%	?	15µM*	?	9%	?
Cc1ccccc1OCC(=O)Nc1ccc2c(c1)OCO2	-10%	-9%	13µM*	?	?	7%
Cc1cc(C)n2cc(COc3ccc4ccccc4c3)nc2n1	13%	13µM*	2.4µM*	1.8µM*	?	1.1µM*
COc1ccc(NC(=O)Cn2ccn(-c3ccc(F)c(F)c3)c(=O)c2=O)cc1Cl	/	/	3%	/	/	/
CCc1ccc(Nc2nc(C)cc(C)n2)cc1	/	/	12µM*	?	?	5µM*
Cc1ccc(C(=O)NCC(=O)OCC(=O)c2ccc(C)c([N+](=O)[O-])c2)cc1	4%	7%	2%	0%	1%	5%
Cc1ccc2nc(-c3ccc(NS(=O)(=O)c4ccc(F)c(F)c4)cc3)sc2c1	-3%	?	1.2µM*	2.8µM*	?	1.6µM*
CCC(=O)Nc1ccccc1C(=O)OCC(=O)c1ccc2ccccc2c1	-4%	-11%	15µM*	10%	-5%	15%
CCc1nnc(NC(=O)CCC(=O)NCc2ccccc2Cl)s1	/	/	-1%	0%	11%	-3%
Cc1cc(C)c2c(-n3cccc3)c(C(=O)NCc3cccc(F)c3)sc2n1	/	/	-3%	/	/	/
SMILES	Luc counter	SMN2 splice up	FLuc modulator	NPC1 promoter act	ELG1 genotox	Rab9 promoter act
Cc1ccccc1NC(=O)C(=O)Nc1ccccc1C	/	/	?	1.3µM*	?	0.89µM*
CCn1c(SCC#N)nc2c(c1=O)C1(CCCC1)Cc1ccccc1-2	1%	2%	5%	-7%	-5%	5%
CNS(=O)(=O)c1cccc(C(=O)OCC(=O)c2cc(C)n(-c3ccc4c(c3)OCO4)c2C)c1	2%	-24%	?	-1%	11%	-3%
Cc1c(NC(=O)C(F)(F)F)ccc2nc3c(=O)n(C)c(=O)n(C)c3nc12	/	8%	-14%	/	/	/
CCCC(=O)Nc1nnc(SCc2cc(=O)n3cccc(C)c3n2)s1	/	/	4%	/	/	/
COc1ccc(C2NC(=O)C(C#N)=C(S)N2c2ccc(C)cc2)cc1OC (stereo not drawn)	0%	17%	19µM*	-1%	2%	-2%
CCOC(=O)c1c(C)c(-c2ccccc2)n(CC(=O)NCCc2ccc(C)cc2)c1C	/	-17%	-1%	/	/	/
Cc1cc(NC(=O)c2cccc3ccccc23)cc(C)c1OCC(=O)N1CCOCC1	6%	-13%	?	-1%	-9%	-5%
CC1(C)CC(=O)c2cnc(N3CCc4ccccc43)nc2C1	/	/	2.1µM*	2.8µM*	?	3.5µM*
CCOc1ccccc1NC(=O)CSc1nnc2[nH]c(=O)cc(-c3ccccc3)n12	/	/	6µM*	/	/	/
CCOc1ccc(NC(=O)CCS(=O)(=O)c2cccc3nonc23)cc1	/	6%	1%	/	/	/
COc1ccc(C(=O)Nc2nc(-c3cccs3)c(NC(C)=O)s2)cc1	6%	0%	-3%	-2%	16%	24%
O=C(Nc1ccccn1)c1ccc(-c2ccccc2)cc1	/	/	0.21µM*	0.1µM*	?	0.089µM*
CCC(=O)Nc1cccc(-c2cn3ccccc3n2)c1	0%	?	11µM*	?	12%	?
O=C(COC(=O)c1c(F)cccc1Cl)NC1CCCCC1	/	/	15µM*	?	?	?
C/C(=N\NC(=O)c1cccc(S(=O)(=O)N2CCCC2)c1)c1cccs1	0%	27%	?	16%	3%	?
CCOC(=O)CC(NC(=O)c1cc2cc(OC)ccc2oc1=O)c1ccc(OC)cc1 (stereo not drawn)	/	17%	-9%	/	/	/
O=C(N/N=C/c1ccc(Cl)cc1)c1cc(-c2cccnc2)nc2ccccc12	1%	-26%	-7%	-32%	6%	-18%
Cc1cccc(NC(=O)Nc2ccc(S(N)(=O)=O)cc2)c1	/	/	?	14%	2%	11%
O=C(Cn1ncc2c([nH]c3ccccc32)c1=O)NCc1cccc(Cl)c1	/	/	0%	/	/	/
c1ccc(CCNc2ccccn2)nc1	-8%[7.66 µM]	1%[9.22 µM]	/	/	/	/
COc1ccc(C(=O)Nc2nnc(SCC(=O)Nc3ccc(NC(C)=O)cc3)s2)c(OC)c1	/	/	0.085µM*	0.35µM*	?	0.63µM*
